Experimental findings from PubChem BioAssay (NCI) are described below.

Compounds without any hit were thinned out: in the full panel of roughly 79,000, 15% have a hit. A number with no mark means an inactive call. The source made the active and inactive calls. Rule as the data show it: active = growth inhibition above about 70%; inactive = the rest.

The nature of assay [1]: NCI Yeast Anticancer Drug Screen. Data for the rad50 strain (AID 155).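 Also: 0% = growth of vehicle-only cultures of the same strain.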 Conditions: S. cerevisiae rad50 strain growth inhibition, stronger effect = higher value. In short, it runs like this: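 Genetically altered yeast (DNA repair pathway); compound treatment; growth inhibition vs vehicle ctrl.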
Assay [2] can be described thus: NCI Yeast Anticancer Drug Screen. Data for the mec2-1 strain (AID 157). Conditions: S. cerevisiae mec2-1 strain, stronger effect = higher value. In short, it runs like this: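 Growth inhibition is read against vehicle-treated controls after compound exposure of the mec2-1 yeast strain, which is defective in DNA damage repair or cell cycle control.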
Assay [3] in a line: NCI Yeast Anticancer Drug Screen. Data for the sgs1 mgt1 strain (AID 161).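 Also: 0% = growth of cultures given vehicle only.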 Conditions: S. cerevisiae sgs1 mgt1 strain, stronger effect = higher value. Put shortly: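 Compounds are added to genetically altered yeast, and growth is compared with cultures given vehicle alone to give percent inhibition.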
Assay [4] in a line: NCI Yeast Anticancer Drug Screen. Data for the cln2 rad14 strain (AID 165).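 Also: 0% = growth equal to vehicle treated cultures.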 Conditions: S. cerevisiae cln2 rad14 strain, stronger effect = higher value. Put shortly: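 Growth inhibition, relative to vehicle-treated controls, is the read-out. The test organism is a yeast strain with defined genetic alterations, cln2 rad14.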
Assay [5] in a line: NCI Yeast Anticancer Drug Screen. Data for the bub3 strain (AID 167). Conditions: S. cerevisiae bub3 mutant strain, stronger effect = higher value. Put shortly: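 Yeast carrying a defined mutation is treated with each compound, and growth is compared with that of vehicle-exposed cells to give inhibition.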
Assay [6] is described as follows: NCI Yeast Anticancer Drug Screen. Data for the mlh1 rad18 strain (AID 175). Conditions: S. cerevisiae mlh1 rad18 strain growth inhibition, stronger effect = higher value. In short, it runs like this:
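Cells of a genetically altered yeast strain, deficient in DNA damage repair, were treated with compound. Their growth was then compared with that of vehicle-treated cultures to give inhibition.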

Where [7] appears, read: at 5.0 µM (retest, dose inferred, filed as 0.5).
[8] abbreviates: at 50.0 µM (retest, dose inferred, filed as 5.0).

`CC(C)CCOc1ccc(/C=C\C(=O)O)cc1`: the growth inhibition in assay [1] (setting [7]) was 3%; in assay [1] (setting [8]) it was 30%; in assay [1] (at 50.0 µM), 61.1%; in assay [2] (setting [7]), -2%; in assay [2] (setting [8]), 41%; in assay [2] (at 50.0 µM) it was 81.5% (active). Further, the growth inhibition in assay [3] (setting [7]) was -3%; in assay [3] (setting [8]), 38%; in assay [3] (at 50.0 µM), 30.1%; in assay [4] (setting [7]), -1%; in assay [4] (setting [8]), 87% (active); in assay [4] (at 50.0 µM) it was 93.9% (active). Moreover, the growth inhibition in assay [5] (setting [7]) was 1%; in assay [5] (setting [8]) it was 54%; in assay [5] (at 50.0 µM) it was 71% (active); in assay [6] (setting [7]), 6%; in assay [6] (setting [8]), 43%; in assay [6] (at 50.0 µM), 75% (active).

As to `CN1C(=O)C23SSC1(C)C(=O)N2c1ccccc1C3(C)C` (configuration not stated), the growth inhibition in assay [1] (setting [7]) was 97% (active); in assay [1] (setting [8]) it was 99% (active); in assay [1] (at 50.0 µM), 99% (active); in assay [2] (setting [7]), 98% (active); in assay [2] (setting [8]), 96% (active); in assay [2] (at 50.0 µM), 99.6% (active). Also, the growth inhibition in assay [3] (setting [7]) was 99% (active); in assay [3] (setting [8]), 100% (active); in assay [3] (at 50.0 µM), 98% (active); in assay [4] (setting [7]), 98% (active); in assay [4] (setting [8]), 99% (active); in assay [4] (at 50.0 µM), 99.3% (active). The growth inhibition was 98% (active) in assay [5] (setting [7]); 99% (active) in assay [5] (setting [8]); 99.2% (active) in assay [5] (at 50.0 µM); 99% (active) in assay [6] (setting [7]); 99% (active) in assay [6] (setting [8]); 99.3% (active) in assay [6] (at 50.0 µM).

Regarding `CCCOCCC#N`, the growth inhibition in assay [1] (setting [7]) was 8%; in assay [1] (setting [8]), -2%; in assay [1] (at 50.0 µM) it was -11.6%; in assay [2] (setting [7]), 5%; in assay [2] (setting [8]), 0%; in assay [2] (at 50.0 µM), 7.45%. The growth inhibition in assay [3] (setting [7]) was -6%; in assay [3] (setting [8]) it was 1%; in assay [3] (at 50.0 µM) it was -8.1%; in assay [4] (setting [7]) it was 5%; in assay [4] (setting [8]), -2%; in assay [4] (at 50.0 µM), 40.9%. For the same molecule, the growth inhibition is 7% in assay [5] (setting [7]); 13% in assay [5] (setting [8]); -1.65% in assay [5] (at 50.0 µM); 7% in assay [6] (setting [7]); -1% in assay [6] (setting [8]); -17.9% in assay [6] (at 50.0 µM).

As for `CN(C)c1ccc(C2(c3ccc(N(C)C)cc3)OC(=O)c3ccccc32)cc1`, the growth inhibition is 2% in assay [1] (setting [7]); -6% in assay [1] (setting [8]); 26.6% in assay [1] (at 50.0 µM); 1% in assay [2] (setting [7]); -6% in assay [2] (setting [8]); 14.2% in assay [2] (at 50.0 µM). Also, the growth inhibition in assay [3] (setting [7]) is 1%; in assay [3] (setting [8]) it was -3%; in assay [3] (at 50.0 µM), 14.5%; in assay [4] (setting [7]), -5%; in assay [4] (setting [8]), -26%; in assay [4] (at 50.0 µM), 16.9%. Further, the growth inhibition was 60% in assay [5] (setting [7]); 61% in assay [5] (setting [8]); 82.6% (active) in assay [5] (at 50.0 µM); -9% in assay [6] (setting [7]); -40% in assay [6] (setting [8]); 38.9% in assay [6] (at 50.0 µM).

On to `Cc1cc(O)c(C(=O)/C=C/c2cccnc2)c(=O)[nH]1`, for which the growth inhibition in assay [1] (setting [7]) was -13%; in assay [1] (setting [8]) it was 79% (active); in assay [1] (at 50.0 µM), 68.9%; in assay [2] (setting [7]), -3%; in assay [2] (setting [8]) it was 76% (active); in assay [2] (at 50.0 µM), 33.7%. The growth inhibition in assay [3] (setting [7]) is -5%; in assay [3] (setting [8]), 92% (active); in assay [3] (at 50.0 µM), 84.8% (active); in assay [4] (setting [7]), 9%; in assay [4] (setting [8]), 70% (active); in assay [4] (at 50.0 µM), 16.3%. For the same molecule, the growth inhibition in assay [5] (setting [7]) is -16%; in assay [5] (setting [8]) it was 89% (active); in assay [5] (at 50.0 µM), 78.8% (active); in assay [6] (setting [7]) it was 8%; in assay [6] (setting [8]), 91% (active); in assay [6] (at 50.0 µM) it was 93% (active).

With `SCCCCCCCCCCS`, the growth inhibition in assay [1] (setting [7]) is 0%; in assay [1] (setting [8]), 98% (active); in assay [1] (at 50.0 µM), 98.9% (active); in assay [2] (setting [7]), 0%; in assay [2] (setting [8]), 99% (active); in assay [2] (at 50.0 µM) it was 99.4% (active). For the same molecule, the growth inhibition is 1% in assay [3] (setting [7]); 89% (active) in assay [3] (setting [8]); 99% (active) in assay [3] (at 50.0 µM); 4% in assay [4] (setting [7]); 94% (active) in assay [4] (setting [8]); 87.3% (active) in assay [4] (at 50.0 µM). In addition, the growth inhibition in assay [5] (setting [7]) is 2%; in assay [5] (setting [8]) it was 99% (active); in assay [5] (at 50.0 µM) it was 97.5% (active); in assay [6] (setting [7]), -1%; in assay [6] (setting [8]) it was 96% (active); in assay [6] (at 50.0 µM) it was 99.1% (active).

Turning to `O=C(/C=C/C(=O)N1CCCC1)N1CCCC1`, the growth inhibition in assay [1] (setting [7]) was 6%; in assay [1] (setting [8]), 10%; in assay [1] (at 50.0 µM), 1.15%; in assay [2] (setting [7]), 3%; in assay [2] (setting [8]), 1%; in assay [2] (at 50.0 µM), 0.65%. Moreover, the growth inhibition in assay [3] (setting [7]) is 4%; in assay [3] (setting [8]) it was 3%; in assay [3] (at 50.0 µM), 14.8%; in assay [4] (setting [7]), -4%; in assay [4] (setting [8]) it was -11%; in assay [4] (at 50.0 µM), -1.35%. For the same molecule, the growth inhibition in assay [5] (setting [7]) was 2%; in assay [5] (setting [8]), 6%; in assay [5] (at 50.0 µM), 2.55%; in assay [6] (setting [7]) it was -2%; in assay [6] (setting [8]), -2%; in assay [6] (at 50.0 µM), 37.4%.

`COc1cc2c(c(OC)c1OC)-c1ccc(SC)c(=O)cc1[C@@H](NC(=O)Oc1ccccc1)CC2`: the growth inhibition in assay [1] (setting [7]) was 73% (active); in assay [1] (setting [8]), 31%; in assay [1] (at 50.0 µM), 54%; in assay [2] (setting [7]), 24%; in assay [2] (setting [8]), 29%; in assay [2] (at 50.0 µM) it was -0.55%. Also, the growth inhibition was -9% in assay [3] (setting [7]); 9% in assay [3] (setting [8]); -2.45% in assay [3] (at 50.0 µM); -12% in assay [4] (setting [7]); 13% in assay [4] (setting [8]); 1.65% in assay [4] (at 50.0 µM). In addition, the growth inhibition is -8% in assay [5] (setting [7]); 8% in assay [5] (setting [8]); 0.9% in assay [5] (at 50.0 µM); 20% in assay [6] (setting [7]); 43% in assay [6] (setting [8]); 12.6% in assay [6] (at 50.0 µM).

On to `O=C(CN1CCCC1)Nc1nc(-c2ccc(Cl)cc2)cs1`, for which the growth inhibition in assay [1] (setting [7]) is 55%; in assay [1] (setting [8]) it was 69%; in assay [1] (at 50.0 µM), 50.5%; in assay [2] (setting [7]), 37%; in assay [2] (setting [8]), 53%; in assay [2] (at 50.0 µM) it was 35.7%. Besides, the growth inhibition in assay [3] (setting [7]) is 54%; in assay [3] (setting [8]), 87% (active); in assay [3] (at 50.0 µM), 67.5%; in assay [4] (setting [7]), 39%; in assay [4] (setting [8]) it was 57%; in assay [4] (at 50.0 µM), 48.3%. Further, the growth inhibition is 45% in assay [5] (setting [7]); 88% (active) in assay [5] (setting [8]); 67.6% in assay [5] (at 50.0 µM); 65% in assay [6] (setting [7]); 82% (active) in assay [6] (setting [8]); 64.2% in assay [6] (at 50.0 µM).
